Records with an inconclusive call do not appear. Active and inactive are the calls of the source. Unless noted, the call rests on the fitted dose curve; in most records, active means well fitted curve in the direction sought with a large enough effect in the repeat runs; inconclusive means weak or mixed curves; inactive means no such curve, though single readings can be large; an effect the other way counts as inactive or inconclusive.
Columns and labels:
[1] = A CellTox Green Cytotoxicity Assay to monitor cytotoxicity in HepG2 cells - 0 hour (AID 1224882); further: nearly all actives have a fitted effect of over 35% in size
Method in brief: (§1)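 Cytotoxicity was tracked as dead-cell DNA fluorescence in HepG2 cells treated with test compounds at 37 C; each time-point value comes from one kinetic series spanning 0, 8, 16, 24, 32 and 40 h.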

[2] = A CellTox Green Cytotoxicity Assay to monitor cytotoxicity in HepG2 cells - 32 hour (AID 1224883); further: nearly all actives have a fitted effect of over 50% in size
Method in brief: as §1

[3] = A CellTox Green Cytotoxicity Assay to monitor cytotoxicity in HEK293 cells - 8 hour (AID 1224884); further: nearly all actives have a fitted effect of over 35% in size
Method in brief: (§2)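 Real-time, in one plate: 600 HEK293 cells/well with dead-cell DNA dye, pinned compound after 5 h, 37 C incubation over 40 h; viable cells give no appreciable fluorescence.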

[4] = qHTS RealTime-Glo MT Cell Viability Assay in HepG2 cells - 16 hour (AID 1224885); further: nearly all actives have a fitted effect of over 50% in size
Method in brief: (§3)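 Compound treatment began 5 h after plating HepG2 cells (600/well) with NanoLuc luciferase and prosubstrate. Plates stayed at 37 C for 40 h; luminescence was captured at six time points, 0 h through 40 h.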

[5] = qHTS RealTime-Glo MT Cell Viability Assay in HEK293 cells - 24 hour (AID 1224886); further: top concentration of the series differs between compounds; nearly all actives have a fitted effect of over 50% in size
Method in brief: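 Quantitative high-throughput screen of the Tox21 10K library in HEK293: cells and RealTime-Glo reagents plated together, compound added at 5 h, luminescence monitored through 40 h at 37 C.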

[6] = qHTS RealTime-Glo MT Cell Viability Assay in HEK293 cells - 8 hour (AID 1224887); further: top concentration of the series differs between compounds; nearly all actives have a fitted effect of over 50% in size
Method in brief: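 Kinetic, non-lysing viability readout. Seed HEK293 (600/well) with reagent, incubate 5 h at 37 C/5% CO2, pin 23 nL compound in DMSO, incubate at 37 C, read luminescence at 0, 8, 16, 24, 32, 40 h.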

[7] = A CellTox Green Cytotoxicity Assay to monitor cytotoxicity in HEK293 cells - 16 hour (AID 1224888); further: nearly all actives have a fitted effect of over 35% in size
Method in brief: as §2

[8] = qHTS RealTime-Glo MT Cell Viability Assay in HepG2 cells - 0 hour (AID 1224889); further: nearly all actives have a fitted effect of over 50% in size
Method in brief: as §3

[9] = A CellTox Green Cytotoxicity Assay to monitor cytotoxicity in HepG2 cells - 8 hour (AID 1224890); further: nearly all actives have a fitted effect of over 45% in size
Method in brief: as §1

[10] = qHTS assay to identify small molecule antagonists of the estrogen receptor alpha (ER-alpha) signaling pathway using the BG1 cell line in the presence of 0.1 nM 17-beta-estradiol - cell viability counter screen (AID 1259241); further: nearly all actives have a fitted effect of over 40% in size
Method in brief: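 CellTiter-Fluor read (30 min, 37C) on ER-alpha/ERE-luc VM7Luc4E2 cells; 22 hr compound treatment; agonist 0.1 nM E2 final; same-well multiplex.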

[11] = qHTS assay to identify small molecule antagonists of the androgen receptor (AR) signaling pathway using the MDA cell line in the presence of 0.5 nM R1881 - cell viability counter screen (AID 1259242); further: nearly all actives have a fitted effect of over 45% in size
Method in brief: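 Cells seeded at 3,000/well and allowed 5 hr at 37C, 0% CO2 before compound transfer and R1881 (0.5 nM final) addition; 16 hr later, live-cell protease fluorescence indicated cytotoxicity.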

[12] = biological target: Estrogen receptor (Homo sapiens) (UniProt P03372); test: qHTS assay to identify small molecule antagonists of the estrogen receptor alpha (ER-alpha) signaling pathway using the BG1 cell line in the presence of 0.1 nM 17-beta-estradiol (AID 1259244); further: nearly all actives have a fitted effect of over 50% in size
Method in brief: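 Luciferase signal from VM7Luc4E2 ERE-reporter cells, co-dosed with test compound and 0.1 nM final 17beta-estradiol for 22 h, read with ONE-Glo.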

[13] = qHTS assay to identify small molecule HDAC inhibitors (AID 1259364);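 further: wild-type HCT-116 cells with endogenous class I/II HDAC activity; top concentration of the series differs between compounds; nearly all actives have a fitted effect of over 45% in size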
Method in brief: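 HCT-116 wt cells, 1,500/well, overnight attach. Compounds (DMSO) 2 h, 37 °C. HDAC-Glo I/II, 30 min RT. Luminescence.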

[14] = qHTS assay to identify small molecule HDAC inhibitors - cell viability counter screen (AID 1259365)
Method in brief: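 To flag cytotoxic hits, 1,500 wild-type HCT-116 cells per well, plated the day before, receive test compounds for 2hr at 37 C before CellTiter-Glo reagent and a luminescence read.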

[15] = qHTS assay to identify small molecule antagonists of the sonic hedgehog signaling (Shh) pathway - cell viability counter screen (AID 1259367); further: nearly all actives have a fitted effect of over 55% in size
Method in brief: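 Conditioned medium drove Shh signaling in 3T3 Gli1-Luc cells exposed to compounds at 37C and 5% CO2. Viability was determined from CellTiter-Fluor fluorescence, with reagent incubated 1 hr after 23 hr of treatment.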

[16] = qHTS assay to identify small molecule agonists of the sonic hedgehog signaling (Shh) pathway (AID 1259368; calls by dose curve;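 further: NIH/3T3-derived 3T3Gli1-Luc cells carrying a stable Gli1-driven firefly luciferase reporter; series mostly up to about 92 µM; nearly all actives have a fitted effect of over 15% in size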)
Method in brief: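 Following a 24 hr incubation with DMSO-dissolved compounds at 37 C, 5% CO2, Gli1-Luc NIH/3T3-derived cells received luciferase reagent for 30 min at room temperature prior to luminescence measurement.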

[17] = qHTS assay to identify small molecule antagonists of the sonic hedgehog signaling (Shh) pathway (AID 1259369; calls by dose curve; further: nearly all actives have a fitted effect of over 45% in size)
Method in brief: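 Read-out is luminescence from a firefly luciferase gene controlled by the Gli1 response element, in 3T3Gli1-Luc cells pre-incubated 4hr then exposed to compounds and conditioned medium for 24hr.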

[18] = qHTS assay to identify small molecule agonists of the sonic hedgehog signaling (Shh) pathway - cell viability counter screen (AID 1259366); further: nearly all actives have a fitted effect of over 50% in size
Method in brief: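 Fluorescence from CellTiter-Fluor reports live cells in this counter screen. NIH/3T3-derived Gli1-Luc reporter cells receive test compounds for 24hr at 37C; reagent goes in at 23hr.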

[19] = qHTS assay to identify small molecule phospholipidosis (PLD) inducers (AID 1259344; active means well fitted curve in the direction sought with a large enough effect; an effect the other way counts as inactive or inconclusive)
Method in brief: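 After 4 h attachment on collagen I, HepG2 cells were dosed with compound alongside LipidTOX Red, kept 24 h at 37 C, fixed, and imaged for lamellar phospholipid pits.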

[20] = biological target: Androgen receptor (Homo sapiens) (UniProt P10275); test: qHTS assay to identify small molecule antagonists of the androgen receptor (AR) signaling pathway using the MDA cell line in the presence of 0.5 nM R1881 (AID 1259243); further: nearly all actives have a fitted effect of over 50% in size
Method in brief: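 Luminescence from an AR/GR-responsive MMTV-luciferase construct in MDA-kb2 breast carcinoma cells, read 30 min after ONE-Glo, following 16 hr co-treatment with compounds and 0.5 nM R1881.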

Measured: Potency

Sequence of Estrogen receptor (Homo sapiens) (P03372 whole entry, looked up): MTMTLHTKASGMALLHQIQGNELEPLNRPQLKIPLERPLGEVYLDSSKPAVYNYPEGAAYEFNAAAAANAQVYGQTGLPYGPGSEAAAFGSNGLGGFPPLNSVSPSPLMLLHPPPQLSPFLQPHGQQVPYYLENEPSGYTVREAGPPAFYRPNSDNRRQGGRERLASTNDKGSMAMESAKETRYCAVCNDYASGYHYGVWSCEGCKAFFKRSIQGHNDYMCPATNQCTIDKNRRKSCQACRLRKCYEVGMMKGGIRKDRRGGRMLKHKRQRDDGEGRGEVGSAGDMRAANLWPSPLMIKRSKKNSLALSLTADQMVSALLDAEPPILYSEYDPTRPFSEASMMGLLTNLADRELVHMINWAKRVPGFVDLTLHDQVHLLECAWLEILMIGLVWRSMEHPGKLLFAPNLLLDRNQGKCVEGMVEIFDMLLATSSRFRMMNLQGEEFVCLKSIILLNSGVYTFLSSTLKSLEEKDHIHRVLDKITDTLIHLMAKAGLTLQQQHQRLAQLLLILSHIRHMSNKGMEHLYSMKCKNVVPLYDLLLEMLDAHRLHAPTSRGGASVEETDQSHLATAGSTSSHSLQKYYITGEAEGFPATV
Sequence of Androgen receptor (Homo sapiens) (P10275 whole entry, looked up): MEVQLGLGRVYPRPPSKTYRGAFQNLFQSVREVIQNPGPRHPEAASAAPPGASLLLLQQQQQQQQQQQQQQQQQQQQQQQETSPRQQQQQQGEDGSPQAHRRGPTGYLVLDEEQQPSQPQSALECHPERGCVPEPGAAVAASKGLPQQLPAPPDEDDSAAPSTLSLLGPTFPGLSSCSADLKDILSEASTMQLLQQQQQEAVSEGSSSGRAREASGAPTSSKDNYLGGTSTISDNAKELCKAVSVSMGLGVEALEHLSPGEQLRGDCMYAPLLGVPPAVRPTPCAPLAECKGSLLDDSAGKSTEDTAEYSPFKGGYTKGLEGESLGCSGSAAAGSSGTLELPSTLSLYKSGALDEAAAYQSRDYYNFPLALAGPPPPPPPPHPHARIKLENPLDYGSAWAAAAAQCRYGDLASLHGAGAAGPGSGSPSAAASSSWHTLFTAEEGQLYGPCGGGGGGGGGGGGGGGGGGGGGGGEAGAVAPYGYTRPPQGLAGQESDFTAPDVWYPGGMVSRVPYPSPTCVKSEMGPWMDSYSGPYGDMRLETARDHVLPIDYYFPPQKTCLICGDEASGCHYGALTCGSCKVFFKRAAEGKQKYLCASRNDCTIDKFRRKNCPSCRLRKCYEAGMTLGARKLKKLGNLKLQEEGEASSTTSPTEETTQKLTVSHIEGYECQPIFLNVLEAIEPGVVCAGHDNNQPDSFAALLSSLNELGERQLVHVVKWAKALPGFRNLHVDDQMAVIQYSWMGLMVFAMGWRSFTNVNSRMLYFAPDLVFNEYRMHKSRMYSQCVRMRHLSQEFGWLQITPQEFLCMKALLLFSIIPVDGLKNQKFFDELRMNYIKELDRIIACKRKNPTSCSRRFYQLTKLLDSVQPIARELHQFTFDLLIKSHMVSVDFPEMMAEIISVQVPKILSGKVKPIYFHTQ

O=C(O)C(c1ccc(Cl)cc1)c1ccc(Cl)cc1
not listed: [18] | [19] | [20]
inactive: all other assays above

O=[N+]([O-])c1cccc(Cl)c1Cl
not listed: [19] | [20]
inactive: all other assays above

COC(=O)C(C)=O
not listed: [12] | [19] | [20]
inactive: all other assays above

CCCCCC(CO)CCC (stereo not drawn)
not listed: [12] | [19] | [20]
inactive: all other assays above

Nc1cnn([C@@H]2O[C@H](CO)[C@@H](O)[C@H]2O)c(=O)n1
not listed: [19] | [20]
inactive: all other assays above

CCCCCOC(=O)COc1cc(N2C(=O)C3=C(CCCC3)C2=O)c(F)cc1Cl
not listed: [19] | [20]
inactive: all other assays above

CC(=O)O[C@H]1C[C@@H]2CC[C@@H]3[C@H](CC[C@@]4(C)[C@H]3C[C@H]([N+]3(C)CCCCC3)[C@@H]4OC(C)=O)[C@@]2(C)C[C@@H]1N1CCCCC1
not listed: [20]
inactive: all other assays above

O=C(O)Cc1sc(-c2ccccc2)nc1-c1ccc(Cl)cc1
not listed: [15] | [18]
inactive: all other assays above

O=c1[nH]cnc2ccccc12
not listed: [19] | [20]
inactive: all other assays above

CCOC(=S)SSC(=S)OCC
not listed: [20]
inactive: all other assays above

N#CCCNCCC#N
not listed: [19] | [20]
inactive: all other assays above

Cl/C(=C\n1cncn1)c1ccc(Cl)cc1Cl
not listed: [12] | [20]
inactive: all other assays above

CC(=O)N(CC(=O)N(C)C)c1ccccc1
not listed: [18] | [19]
inactive: all other assays above
